Hit rate of the full screen: of about 1,500 compounds, about 100 (6.7%) were called active. Not shown: some 7% with an inconclusive outcome. What follows is part of a selection rich in actives, with near analogues and random picks from the rest. Unmarked numbers belong to inactive results. The call rests on the fitted dose curve; in most records, active means well fitted inhibition curve with a large enough effect; inconclusive means small, poorly fitted or top-dose-only effect, or effect the other way; inactive means flat fitted curve, though single readings scatter.
target: Runt-related transcription factor 1 (Homo sapiens) + Core-binding factor subunit beta (Homo sapiens) (UniProt Q01196+Q13951); assay: qHTS Assay for Compounds Blocking the Interaction Between CBF-beta and RUNX1 for the Treatment of Acute Myeloid Leukemia: Hit Validation; settings: AlphaScreen CBFb-His/RUNX1-biotin binding; series mostly up to 59.8 µM; activity, negative = inhibition: at the top concentration; further: nearly all actives have a fitted effect of over 60% in size
Sequence (Q01196 whole entry, looked up): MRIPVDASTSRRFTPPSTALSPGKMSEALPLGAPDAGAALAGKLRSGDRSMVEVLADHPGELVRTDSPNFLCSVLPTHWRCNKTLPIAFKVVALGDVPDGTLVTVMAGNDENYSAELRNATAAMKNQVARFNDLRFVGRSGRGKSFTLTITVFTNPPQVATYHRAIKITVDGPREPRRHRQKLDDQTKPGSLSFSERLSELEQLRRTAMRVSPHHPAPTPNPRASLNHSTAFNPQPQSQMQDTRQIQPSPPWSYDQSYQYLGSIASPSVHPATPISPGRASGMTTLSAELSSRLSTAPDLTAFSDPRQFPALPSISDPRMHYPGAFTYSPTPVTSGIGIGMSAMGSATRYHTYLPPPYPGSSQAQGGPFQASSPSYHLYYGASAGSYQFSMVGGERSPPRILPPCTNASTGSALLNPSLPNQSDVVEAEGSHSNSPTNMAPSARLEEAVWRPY
Sequence (Q13951 whole entry, looked up): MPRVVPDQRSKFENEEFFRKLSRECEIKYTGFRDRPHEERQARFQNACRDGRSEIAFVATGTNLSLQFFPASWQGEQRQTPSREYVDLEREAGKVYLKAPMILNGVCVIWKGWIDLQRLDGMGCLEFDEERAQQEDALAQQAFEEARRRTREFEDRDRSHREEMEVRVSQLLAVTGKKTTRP
Procedure, shortened: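 Compounds were added to a premixed CBF-beta-His/RUNX1-biotin complex (30 nM each, 20 min) for 15 min. Nickel and streptavidin AlphaScreen beads followed for 90 min at room temperature, with emission at 440 nm […].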
On the % scale 0 is the no-effect control and ±100 the full control effect; potency means the concentration at half of the fitted maximal effect.

Compound | activity, negative = inhibition [%] | Potency
CC(C)(C)NC(=O)NCCc1ccccc1 | -1.62 | –
COC(=O)[C@H](CC(C)C)NC(=O)NCCC1=CCCCC1 | -14.1 | –
Cc1ccc(C2N=C(N)Nc3nc(=O)c4ccccc4n32)cc1 (centres undefined) | 3.03 | –
Cc1cccnc1NC(=O)c1csnn1 | -0.56 | –
CC(C)(NC(=O)c1cc(Cl)c2ccccc2c1O)C(=O)O | -1.91 | –
Cc1ccc(CN(C(=O)c2cc(=O)c3cc(C)cc(C)c3o2)C2CCS(=O)(=O)C2)cc1 (centres undefined) | 4.59 | –
Cc1ccc(-c2c[n+](CC(=O)Nc3ccccc3C)c3n2CCC3)cc1 | -1.35 | –
CCOC(=O)c1nnn2c1nc(N1CCN(C)CC1)c1ccccc12 | -4.29 | –
CC(=O)Oc1cc2cccc(OC(C)=O)c(=O)c2c(OC(C)=O)c1OC(C)=O | – | 1.12 µM (active)
CCCCCCC(=O)N(O)C1CC(=O)N(c2ccc(F)cc2)C1=O (centres undefined) | -2.04 | –
CN=c1scc(-c2ccccc2F)n1/N=C/c1ccc(O)c(O)c1O | – | 6.87 µM (active)
CCOC(=O)c1cnc2c(C(=O)OCC)cnn2c1N | -0.993 | –
O=C(c1ccccc1)c1ccc2c(c1)OCCCO2 | 6.09 | –
C=C(C)C(=O)Nc1cccnc1Oc1ccc(F)cc1 | -1.27 | –
Cc1cccc(-c2n[nH]c(=S)n2/N=C/c2cccs2)c1 | -7.44 | –
CCOP(=O)(c1ccc(N(C)C)cc1)C(O)c1cccnc1 (centres undefined) | -3.85 | –
NC[C@@H](O)c1ccc(O)c(O)c1 | – | 2.82 µM (active)
COc1ccccc1NC(=S)NC1CCCCCCCCCCC1 | -2.75 | –
Cc1ccc(C[n+]2cc(-c3ccc(Cl)cc3)n3c2CCC3)cc1 | -2.88 | –
Cc1cc(NC(=O)Nc2cc(Cl)ccc2C)no1 | 7.12 | –
O=C(NC(=S)NNC(=O)c1cnccn1)c1ccc(F)cc1 | – | 2 µM (active)
COc1ccc(/C(C)=N/NC(=O)Cn2nc([N+](=O)[O-])cc2C)cc1 | -7.96 | –
Cc1onc(-c2c(Cl)cccc2Cl)c1C(=O)Nc1nc(C(C)(C)C)cs1 | -1.93 | –
O=C(O)c1ccccc1N/N=C/c1cc(Br)cc(Br)c1O | 2.07 | –
COc1cc(/C=N/NC(=O)c2cncc(Br)c2)cc([N+](=O)[O-])c1O | – | 2.82 µM (active)
CC(C)N(CCn1cnc2c([nH]c3ccccc32)c1=O)C(C)C | 1.42 | –
CC1(C)C(CC2OCC(CN3CCCCC3)O2)[C@H]2CC[C@@H]1C2 (some centres undefined) | -2.34 | –
COc1cccc(C2/C(=C(/O)c3ccccc3)C(=O)C(=O)N2Cc2ccco2)c1 (centres undefined) | -6.74 | –
COC(=O)c1cccnc1Oc1ccccc1 | -13.6 | –

Source: PubChem BioAssay AID504374 (National Center for Advancing Translational Sciences (NCATS), 2011)
